An excerpt weighted towards active compounds, which were near 17% of everything screened.
TGFb inhibitor – TGF-b pathway inhibition | HepG2 CAGA-GFP TGF-b/SMAD3 reporter, GFP fluorescence, 18 h; TGF-beta stimulated, 500 pg/mL final | Potency, µM (highest dose often 46.1 µM), for inactives: top-dose activity, negative = inhibition, actives largely listed as inhibitors | 1.2% of 410,000 active | AID 588855; further: on the % scale 0 is the no-effect control and ±100 the full control effect; nearly all actives have a fitted effect of over 65% in size
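Inhibition of TGF-beta-driven CAGA-GFP reporter expression in HEPG2 cells is measured by cellular GFP fluorescence after 18 h stimulation with 500 pg/mL recombinant TGF-beta in 1% FBS medium at 37 degrees C.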
HT1080 IDH1KD tx – kills HT-1080 cells with IDH1 knockdown; HT-1080 IDH1 knockdown viability, ATP luminescence, 48 h; Potency, µM (top dose mostly 46.1 µM), for inactives: top-dose activity, negative = toxicity, hits mostly cytotoxic; 2% of 360,000 active;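 further: 0% = DMSO wells and -100% = cell-free medium wells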
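Luminescent ATP read-out (CellTiter-Glo, 10 min at room temperature) after 48 h compound exposure at 37 °C gave viability of IDH1-knockdown HT-1080 cells. Activity was normalised to DMSO and cell-free wells, then fitted as concentration-response curves.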
HepG2 tox – HepG2 cytotoxicity, counter-screen for TGF-b inhibitors. HepG2 CAGA-GFP viability, ATP luminescence, 18 h. Potency, µM (series often up to 46.1 µM), inactives show at the top dose activity change, negative = cytotoxicity, actives largely listed as cytotoxic. 0.76% of 410,000 active. AID 588856
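HepG2 CAGA-GFP cells (1000/well, DMEM with 1% FBS) received compound, then TGF-beta at 500 pg/mL final, and were incubated 18 hours at 37 degrees C. Viability was read by CellTiter-Glo luminescence. Media-only wells were set as complete cell-killing and DMSO as no toxicity.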
DT40 TDP1 no CPT – qHTS for Inhibitors of human tyrosyl-DNA phosphodiesterase 1 (TDP1): qHTS in cells in absence of CPT; DT40 Tdp1-/- hTDP1 cells, no CPT, ATP luminescence, 48 h; Potency, µM (series often up to 46.2 µM), for the others: top-dose activity change, negative = growth inhibition, usual class: inhibitors; 15% of 420,000 active; AID 686978, 2013; further: on the % scale 0 is the no-effect control and ±100 the full control effect; nearly all actives have a fitted effect of over 55% in size
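A cellular qHTS used chicken DT40 cells lacking endogenous Tdp1 but carrying stably transfected human TDP1. Compounds were applied without camptothecin, and cell growth kinetics were judged by ATP-dependent luminescence after ≥48 hr.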
HT1080NT lethal – kills 2HG-producing HT-1080-NT fibrosarcoma cells; HT-1080-NT fibrosarcoma viability, CellTiter-Glo ATP luminescence, 48 h; Potency, µM (doses to about 46.1 µM), without a hit: top-dose activity, negative = less viability, usual class: cytotoxic; 1.6% of 360,000 active; AID 686970;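 further: NT is the 2HG producing partner of a matched IDH1 knockdown line; 0% = DMSO-treated cells and -100% = media-only wells without cells; nearly all actives have a fitted effect of over 55% in size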
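Luminescent CellTiter-Glo readout after 48 hours of compound exposure at 37 degrees C defined viability of HT-1080-NT cells. Activity was normalized to DMSO wells and cell-free media wells; concentration-response curves were fitted and assigned curve classes.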
DT40 TDP1 CPT – DT40-hTDP1 cell growth loss with CPT | chicken DT40 Tdp1-/-;hTDP1 cells + 20 nM CPT, ATP luminescence, 48 h | Potency, µM (doses to about 46.2 µM), without a hit: at the highest dose activity change, negative = growth inhibition, hits mostly inhibitors | 12% of 420,000 active; further: on the % scale 0 is the no-effect control and ±100 the full control effect; nearly all actives have a fitted effect of over 55% in size
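Cell growth measured by CellTiter-Glo luminescence after a minimum 48 h, 37 C compound exposure with 20 nM CPT in Tdp1-knockout DT40 cells stably expressing hTDP1, seeded 400/well; qHTS titration format.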
The depositor's hits bear a star; ! = not active in a repeat; [ ] = another dose, or the depositor's remark. The call rests on the fitted dose curve; in most records, active means well fitted curve in the direction sought with a large enough effect; inconclusive means small, poorly fitted or top-dose-only effect, or another doubt; inactive means no such curve, though single readings can be large; an effect the other way counts as inactive or inconclusive. Potency means the concentration at half of the fitted maximal effect.

What do the screens show for `NCCc1cccc(O)c1`?
DT40 TDP1 no CPT: -12%; DT40 TDP1 CPT: -8%

Results for CCOC(=O)c1cccc(NC(=O)NCc2ccc3c(c2)CCN3C(=O)c2ccccc2)c1 ?
TGFb inhibitor: inconclusive; HepG2 tox: -13%; DT40 TDP1 no CPT: 16µM*; DT40 TDP1 CPT: 16µM*

Results for O=c1[nH]c2ccccc2n1C1CCN(C(c2cccc3ccccc23)c2nnnn2-c2ccc3c(c2)OCCO3)CC1 (configuration not stated) ?
TGFb inhibitor: inconclusive; HT1080 IDH1KD tx: inconclusive; HepG2 tox: -13%; DT40 TDP1 no CPT: 2.6µM*; HT1080NT lethal: inconclusive; DT40 TDP1 CPT: 4.6µM*

How did COc1ccc(N2CCN(c3ncnc4c3nc3n4CCCCC3)CC2)cc1 do in these assays?
TGFb inhibitor: inconclusive; HepG2 tox: -3%; DT40 TDP1 no CPT: inconclusive; DT40 TDP1 CPT: inconclusive

What do the screens show for `O=C(COc1ccc(Br)cc1)Nc1ccc(Cl)cc1C(=O)c1ccccc1`?
TGFb inhibitor: 14%; HepG2 tox: 1%; DT40 TDP1 no CPT: -15%; DT40 TDP1 CPT: -3%

Results for O=C(NCCN1CCC(n2c(=O)[nH]c3ccccc32)CC1)c1ccc2ccccc2c1 ?
HT1080 IDH1KD tx: inconclusive; DT40 TDP1 no CPT: inconclusive; HT1080NT lethal: -75%; DT40 TDP1 CPT: 23µM*

Results for CC[C@H]1CN2CCC1C[C@@H]2[C@H](O)c1ccnc2ccc(OC)cc12 (some centres not stated) ?
TGFb inhibitor: 4%; HT1080 IDH1KD tx: -19%; HepG2 tox: -5%; DT40 TDP1 no CPT: inconclusive; HT1080NT lethal: -3%; DT40 TDP1 CPT: inconclusive

Results for Cc1cccc(C)c1-n1nnnc1C(c1cccc2ccccc12)N1CCC(n2c(=O)[nH]c3ccccc32)CC1 (configuration not stated) ?
TGFb inhibitor: -25%; HT1080 IDH1KD tx: 10%; HepG2 tox: -16%; DT40 TDP1 no CPT: 16µM*; HT1080NT lethal: 16%; DT40 TDP1 CPT: 15µM*

What do the screens show for `Cc1cccc(OP(N)(=O)Oc2cccc(C)c2C)c1C`?
TGFb inhibitor: inconclusive; HT1080 IDH1KD tx: -4%; HepG2 tox: -60%; DT40 TDP1 no CPT: inconclusive; HT1080NT lethal: -16%; DT40 TDP1 CPT: inconclusive

What do the screens show for `CCn1cc(C(=O)NCCc2ccc(OC)c(OC)c2)c(=O)c2cc(S(=O)(=O)N(C)C3CCCCC3)ccc21`?
TGFb inhibitor: inconclusive; HepG2 tox: -5%; DT40 TDP1 no CPT: inconclusive; DT40 TDP1 CPT: inconclusive

What do the screens show for `COc1cc2c(cc1OC)C1C(=O)c3c(cc4c(c3O)C=CC(C)(C)O4)OC1CO2` (configuration not stated)?
DT40 TDP1 no CPT: 0.73µM*; DT40 TDP1 CPT: 1.3µM*

How did Cc1cccc(NC(=O)N2CCCC2)c1 do in these assays?
TGFb inhibitor: -8%; HT1080 IDH1KD tx: -3%; HepG2 tox: 10%; DT40 TDP1 no CPT: 8%; HT1080NT lethal: 4%; DT40 TDP1 CPT: -10%

How did Cc1cccc(NC(=O)C2CCCN2C(=O)Oc2ccccc2)c1 (configuration not stated) do in these assays?
TGFb inhibitor: inconclusive; HT1080 IDH1KD tx: 5%; HepG2 tox: 1%; DT40 TDP1 no CPT: 12%; HT1080NT lethal: 0%; DT40 TDP1 CPT: 5%

How did Cc1ccccc1N1CCN(C2CCCN(C(=O)COc3ccccc3)C2)CC1 (configuration not stated) do in these assays?
TGFb inhibitor: inconclusive; HT1080 IDH1KD tx: 1%; HepG2 tox: -5%; DT40 TDP1 no CPT: 21µM*; HT1080NT lethal: -14%; DT40 TDP1 CPT: 26µM*

How did CC(C)Cn1c(=O)oc2ccccc21 do in these assays?
TGFb inhibitor: inconclusive; HT1080 IDH1KD tx: -3%; HepG2 tox: 6%; DT40 TDP1 no CPT: -2%; HT1080NT lethal: -1%; DT40 TDP1 CPT: 8%

Results for COC(=O)C1=C(c2ccc(Cl)c(C(F)(F)F)c2)C[C@@H]2CC[C@H]1N2C(=O)NC1CCCCC1 ?
TGFb inhibitor: inconclusive; HT1080 IDH1KD tx: inconclusive; HepG2 tox: -8%; DT40 TDP1 no CPT: 21µM*; HT1080NT lethal: -29%; DT40 TDP1 CPT: 13µM*

How did CC1=CC2OC3CC4OC(=O)C=CC=CC(C(C)O)OCC(O)C5(C)OC5C(=O)OCC2(CC1O)C4(C)C31CO1 (configuration not stated) do in these assays?
TGFb inhibitor: 0.16µM*; HepG2 tox: -7%; DT40 TDP1 no CPT: 0.15µM*; HT1080NT lethal: 0.37µM*; DT40 TDP1 CPT: 0.092µM*

What do the screens show for `N#CC1=C(N)Oc2c(c(=O)sc3ccccc23)C1c1ccncc1` (configuration not stated)?
TGFb inhibitor: -7%; HT1080 IDH1KD tx: 21µM*; HepG2 tox: -29%; DT40 TDP1 no CPT: inconclusive; HT1080NT lethal: inconclusive; DT40 TDP1 CPT: inconclusive

What do the screens show for `O=C1NC(=O)C(CCc2ccncc2)(Cc2ccc(OCc3ccccc3)cc2)C(=O)N1`?
TGFb inhibitor: 3%; HT1080 IDH1KD tx: 4%; HepG2 tox: 8%; DT40 TDP1 no CPT: -6%; HT1080NT lethal: 6%; DT40 TDP1 CPT: 9%

Results for C=C(C)[C@H]1O[C@H]2CC[C@@]3(C)[C@@](O)(CC[C@H]4[C@@H]5OC(C)(C)[C@H]6C[C@@H]7C(=C)Cc8c(Cl)cc9[nH]c(c5c9c8[C@@]76O)[C@@]43C)[C@]23O[C@@H]3[C@H]1O ?
DT40 TDP1 no CPT: 12µM*; DT40 TDP1 CPT: inconclusive

Results for CCC1/C=C/C=CCC(C)C(O)[C@@](C)(O)C(=O)C(C)C(O)C(C)C(=O)C(C)C(O)C(C)C=CC(=O)O[C@H]2C(C)C(CC1)O[C@]1(CCC(C)C(CC(C)O)O1)C2C (some centres not stated) ?
DT40 TDP1 no CPT: 0.0058µM*; DT40 TDP1 CPT: 0.0073µM*

What do the screens show for `CCOP(=O)(OCC)C(O)c1ccc(OC)cc1` (configuration not stated)?
TGFb inhibitor: 1%; HT1080 IDH1KD tx: 27%; HepG2 tox: -2%; DT40 TDP1 no CPT: 5%; HT1080NT lethal: 17%; DT40 TDP1 CPT: 10%

How did CC(=O)N1CC(=O)Nc2ccc(Cl)cc2C1c1ccccc1 (configuration not stated) do in these assays?
TGFb inhibitor: -1%; HT1080 IDH1KD tx: 7%; HepG2 tox: 2%; DT40 TDP1 no CPT: -10%; HT1080NT lethal: 13%; DT40 TDP1 CPT: 12%

Results for CCN1CCN(Cc2cc(Br)cc(Br)c2O)CC1 ?
TGFb inhibitor: -3%; HT1080 IDH1KD tx: -2%; HepG2 tox: -21%; DT40 TDP1 no CPT: 16µM*; HT1080NT lethal: -7%; DT40 TDP1 CPT: inconclusive

How did Cc1ccc(-n2c(O)c(C=Nc3ccc(Br)cn3)c(=O)[nH]c2=O)cc1 do in these assays?
TGFb inhibitor: -16%; HT1080 IDH1KD tx: 22%; HepG2 tox: -19%; DT40 TDP1 no CPT: -4%; HT1080NT lethal: inconclusive; DT40 TDP1 CPT: 8%

How did Cc1cc(S(=O)(=O)NC(C)C)ccc1OCC(=O)N1CCN(Cc2ccc3c(c2)OCO3)CC1 do in these assays?
TGFb inhibitor: inconclusive; HT1080 IDH1KD tx: inconclusive; HepG2 tox: -32%; DT40 TDP1 no CPT: inconclusive; HT1080NT lethal: inconclusive; DT40 TDP1 CPT: 16µM*

Screening results as filed in PubChem BioAssay.
